Laboratory results: publication PMC7862700, “An all-to-all approach to the identification of sequence-specific readers for epigenetic DNA modifications on cytosine”

Experiments:
Assay in all cases: DAPPL (digital affinity profiling via proximity ligation, sequencing); 10 mM Tris-HCl pH 7.5, 50 mM NaCl, 1 mM DTT, 4% glycerol, room temperature, 30 min; GST-TFs on glutathione beads, 16-mer random dsDNA library, 0.1% formaldehyde crosslink after washing; high values mean tight binding
Details in all cases: protein: recombinant; tags: N-terminal GST; dsDNA, one strand shown
ELK4 = biological target: T1, ELK4 (Homo sapiens, UniProt P28324-2 1-405)
T1 sequence: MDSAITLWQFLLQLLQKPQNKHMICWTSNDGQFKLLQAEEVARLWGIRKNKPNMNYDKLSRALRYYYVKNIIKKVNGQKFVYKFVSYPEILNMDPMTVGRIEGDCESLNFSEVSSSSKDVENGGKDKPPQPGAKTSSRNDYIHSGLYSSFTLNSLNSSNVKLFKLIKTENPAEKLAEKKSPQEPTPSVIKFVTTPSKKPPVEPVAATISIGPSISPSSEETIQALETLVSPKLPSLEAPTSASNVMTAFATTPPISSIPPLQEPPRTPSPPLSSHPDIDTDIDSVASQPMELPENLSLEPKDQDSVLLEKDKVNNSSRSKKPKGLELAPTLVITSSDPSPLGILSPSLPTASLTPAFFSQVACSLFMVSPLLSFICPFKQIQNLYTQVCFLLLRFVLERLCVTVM
How it was run: (§1)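 Human transcription factors were made in yeast as GST fusions, captured on glutathione beads and barcoded with DNA. With a tag-only sample included, the pool was incubated with 200 nmole of a random double-stranded 16-mer DNA library in Tris/NaCl/DTT/glycerol buffer at room temperature for 30 min, then crosslinked with 0.1% formaldehyde after washing, ligated by proximity, amplified and sequenced. For binding signal, each hexamer's read frequency for a factor is divided by its frequency for the tag-only sample.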

ETV2 = biological target: T2, ETV2 (Homo sapiens, UniProt O00321 1-342)
T2 sequence: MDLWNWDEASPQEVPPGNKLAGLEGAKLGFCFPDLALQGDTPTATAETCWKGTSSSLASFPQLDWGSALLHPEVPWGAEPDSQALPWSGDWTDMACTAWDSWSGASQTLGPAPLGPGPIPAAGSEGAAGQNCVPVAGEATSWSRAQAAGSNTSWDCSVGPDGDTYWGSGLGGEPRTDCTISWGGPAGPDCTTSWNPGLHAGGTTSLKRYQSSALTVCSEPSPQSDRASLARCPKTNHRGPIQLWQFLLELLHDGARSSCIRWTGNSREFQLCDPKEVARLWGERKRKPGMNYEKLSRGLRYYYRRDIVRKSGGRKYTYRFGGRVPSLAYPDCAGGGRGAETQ
How it was run: as §1

ELF3 = biological target: T3, ELF3 (Homo sapiens, UniProt P78545 1-371)
T3 sequence: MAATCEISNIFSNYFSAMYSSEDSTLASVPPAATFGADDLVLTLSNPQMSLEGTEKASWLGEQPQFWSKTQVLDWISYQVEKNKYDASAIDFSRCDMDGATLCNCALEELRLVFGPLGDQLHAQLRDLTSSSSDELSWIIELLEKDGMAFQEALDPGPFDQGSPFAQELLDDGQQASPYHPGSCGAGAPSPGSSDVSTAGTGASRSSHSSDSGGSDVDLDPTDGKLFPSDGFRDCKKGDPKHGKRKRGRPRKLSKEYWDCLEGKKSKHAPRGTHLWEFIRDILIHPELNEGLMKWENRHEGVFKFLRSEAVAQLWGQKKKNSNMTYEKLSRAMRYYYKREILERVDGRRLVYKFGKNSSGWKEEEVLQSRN
How it was run: as §1

ETV1 = ETV1 (Homo sapiens, UniProt P50549 1-477)
How it was run: as §1

ERF = biological target: T4, ERF (Homo sapiens, UniProt P50548 1-548)
T4 sequence: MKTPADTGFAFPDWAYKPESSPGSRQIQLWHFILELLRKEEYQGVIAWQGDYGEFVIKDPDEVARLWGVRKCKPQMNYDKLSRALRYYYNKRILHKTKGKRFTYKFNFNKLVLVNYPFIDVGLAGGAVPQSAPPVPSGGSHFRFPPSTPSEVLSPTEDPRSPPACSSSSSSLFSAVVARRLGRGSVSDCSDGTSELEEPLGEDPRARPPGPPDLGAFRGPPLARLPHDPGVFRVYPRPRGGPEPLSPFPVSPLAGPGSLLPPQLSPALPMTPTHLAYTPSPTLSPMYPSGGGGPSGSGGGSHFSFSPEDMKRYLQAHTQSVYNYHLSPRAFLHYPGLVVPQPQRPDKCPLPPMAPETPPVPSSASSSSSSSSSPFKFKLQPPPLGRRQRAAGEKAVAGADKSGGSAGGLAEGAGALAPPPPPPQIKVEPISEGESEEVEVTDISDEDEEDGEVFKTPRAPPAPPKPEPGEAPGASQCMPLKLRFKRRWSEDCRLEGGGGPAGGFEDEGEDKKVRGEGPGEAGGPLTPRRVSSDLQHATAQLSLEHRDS
How it was run: as §1

ETV3L = biological target: T5, ETV3L (Homo sapiens, UniProt Q6ZN32 1-361)
T5 sequence: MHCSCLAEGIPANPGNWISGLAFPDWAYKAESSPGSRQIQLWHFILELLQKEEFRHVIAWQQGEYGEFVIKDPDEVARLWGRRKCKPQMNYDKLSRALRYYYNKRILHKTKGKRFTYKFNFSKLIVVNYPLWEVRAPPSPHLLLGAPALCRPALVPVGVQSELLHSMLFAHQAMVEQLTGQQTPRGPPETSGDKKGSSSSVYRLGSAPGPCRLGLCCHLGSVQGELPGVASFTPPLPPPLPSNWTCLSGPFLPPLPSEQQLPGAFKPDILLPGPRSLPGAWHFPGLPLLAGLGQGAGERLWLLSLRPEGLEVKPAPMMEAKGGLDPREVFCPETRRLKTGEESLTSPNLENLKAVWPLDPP
How it was run: as §1

ETS2 = biological target: T6, ETS2 (Homo sapiens, UniProt P15036 1-469)
T6 sequence: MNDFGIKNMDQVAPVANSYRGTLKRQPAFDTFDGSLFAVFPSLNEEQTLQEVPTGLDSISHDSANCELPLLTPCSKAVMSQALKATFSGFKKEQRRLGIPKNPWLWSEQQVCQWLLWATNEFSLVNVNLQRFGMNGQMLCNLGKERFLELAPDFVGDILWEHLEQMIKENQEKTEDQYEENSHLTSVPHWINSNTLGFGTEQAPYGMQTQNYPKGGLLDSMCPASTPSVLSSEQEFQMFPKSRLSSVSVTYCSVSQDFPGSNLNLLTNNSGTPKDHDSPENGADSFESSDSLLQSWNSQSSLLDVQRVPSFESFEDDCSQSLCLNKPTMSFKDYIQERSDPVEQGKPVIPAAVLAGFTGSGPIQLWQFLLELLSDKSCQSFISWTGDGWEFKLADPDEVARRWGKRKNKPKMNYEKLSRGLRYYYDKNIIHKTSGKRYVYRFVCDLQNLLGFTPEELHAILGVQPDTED
How it was run: as §1

ETV7 = biological target: T7, ETV7 (Homo sapiens, UniProt Q9Y603 1-341)
T7 sequence: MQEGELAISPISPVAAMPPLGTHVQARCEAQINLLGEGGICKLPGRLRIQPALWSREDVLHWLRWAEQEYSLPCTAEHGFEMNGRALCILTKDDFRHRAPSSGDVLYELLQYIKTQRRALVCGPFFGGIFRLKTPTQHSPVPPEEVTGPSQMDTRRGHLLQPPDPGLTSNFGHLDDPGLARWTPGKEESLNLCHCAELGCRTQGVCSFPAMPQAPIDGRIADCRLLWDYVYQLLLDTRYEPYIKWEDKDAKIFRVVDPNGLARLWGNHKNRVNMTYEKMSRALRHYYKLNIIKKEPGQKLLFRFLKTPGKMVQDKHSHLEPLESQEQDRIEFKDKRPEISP
How it was run: as §1

ETV3 = biological target: T8, ETV3 (Homo sapiens, UniProt P41162-2 1-143)
T8 sequence: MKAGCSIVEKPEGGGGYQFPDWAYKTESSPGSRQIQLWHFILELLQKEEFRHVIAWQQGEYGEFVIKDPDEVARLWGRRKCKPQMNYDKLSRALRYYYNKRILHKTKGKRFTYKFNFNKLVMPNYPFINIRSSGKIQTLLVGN
How it was run: as §1

ETV6 = ETV6 (Homo sapiens, UniProt P41212 1-452)
How it was run: as §1

Sequence of ETV6 (P41212 whole entry): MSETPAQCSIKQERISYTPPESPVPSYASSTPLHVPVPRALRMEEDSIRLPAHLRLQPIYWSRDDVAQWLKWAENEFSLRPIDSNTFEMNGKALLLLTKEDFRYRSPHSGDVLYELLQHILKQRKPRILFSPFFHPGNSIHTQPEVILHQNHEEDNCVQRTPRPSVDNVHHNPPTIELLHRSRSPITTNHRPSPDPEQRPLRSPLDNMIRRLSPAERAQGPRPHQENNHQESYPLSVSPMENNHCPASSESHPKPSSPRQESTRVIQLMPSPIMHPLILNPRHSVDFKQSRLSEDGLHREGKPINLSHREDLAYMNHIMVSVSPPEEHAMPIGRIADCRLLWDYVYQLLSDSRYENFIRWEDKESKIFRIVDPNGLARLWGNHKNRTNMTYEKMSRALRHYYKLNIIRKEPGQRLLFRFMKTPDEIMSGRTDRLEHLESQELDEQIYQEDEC
Sequence of ETV1 (P50549 whole entry): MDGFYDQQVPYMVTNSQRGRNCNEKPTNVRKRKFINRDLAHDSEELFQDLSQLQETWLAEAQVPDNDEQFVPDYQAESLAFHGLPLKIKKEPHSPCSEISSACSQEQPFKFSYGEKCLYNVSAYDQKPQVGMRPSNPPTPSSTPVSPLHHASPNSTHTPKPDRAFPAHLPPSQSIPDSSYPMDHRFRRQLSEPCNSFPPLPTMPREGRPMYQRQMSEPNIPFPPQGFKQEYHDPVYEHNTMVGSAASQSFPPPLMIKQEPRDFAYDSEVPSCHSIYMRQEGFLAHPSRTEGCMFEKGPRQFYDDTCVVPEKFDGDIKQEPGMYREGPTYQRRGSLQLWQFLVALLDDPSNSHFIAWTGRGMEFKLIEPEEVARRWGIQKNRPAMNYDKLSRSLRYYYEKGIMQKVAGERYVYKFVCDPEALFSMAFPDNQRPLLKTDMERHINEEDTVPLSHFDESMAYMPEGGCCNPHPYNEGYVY

ACCCCT
binding signal (ELK4): 1.28 fold enrichment (6-mer frequency, TF over GST control) | binding signal (ETV2): 1.17 fold enrichment (6-mer frequency, TF over GST control) | binding signal (ELF3): 1.09 fold enrichment (6-mer frequency, TF over GST control) | binding signal (ETV1): 1.21 fold enrichment (6-mer frequency, TF over GST control) | binding signal (ERF): 1.06 fold enrichment (6-mer frequency, TF over GST control) | binding signal (ETV3L): 1.05 fold enrichment (6-mer frequency, TF over GST control) | binding signal (ETS2): 1.08 fold enrichment (6-mer frequency, TF over GST control) | binding signal (ETV7): 1 fold enrichment (6-mer frequency, TF over GST control) | binding signal (ETV3): 1.03 fold enrichment (6-mer frequency, TF over GST control) | binding signal (ETV6): 1.16 fold enrichment (6-mer frequency, TF over GST control)
